L major viab = Leishmania major promastigote growth inhibition, primary screen. Leishmania major promastigotes, resazurin fluorescence viability. inhibition, % at 10 µM. 200,000 tested, 9% active. AID 1063, 2008; in the data active = inhibition above about 50%;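 also: promastigotes grown with compound for 44 hours at 28 °C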
CHOP inhibitor = inhibitors of CHOP promoter induction, primary screen, cell-based, unfolded protein response, luciferase reporter | CHO-K1 CHOP-promoter luciferase, tunicamycin-induced, 15-18 h | inhibition, % at 10 µM | 220,000 tested, 3.8% active | AID 2732, 2010;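 active = compounds that reduced the stress-induced luciferase reporter signal by more than about 70% of percent inhibition, limit read from the data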
WT yeast gro inh = growth inhibition of WT strain, primary screen, mitochondrial fusion inhibitor project, WT and mutant strains, chemical genetic. 190,000 tested, 2.1% active. mitochondrial fusion phenotypic screen. AID 1362, 2008. inhibition, % at 10 µM; in the data active = inhibition above about 58%; tested in S. cerevisiae
RAM inhibit = inhibitors of the yeast RAM network, primary screen, dse1pr::URA3 reporter, 5-FOA selection; S. cerevisiae dse1pr::URA3 reporter, 5-FOA growth OD615, 2 d; analog-sensitive cbk1-as2 kinase mutant strain; inhibition, % at 50 µM; 190,000 tested, 1.8% active; AID 868, 2007;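 active = inhibition above a set limit, 3 SD over mean compound inhibition, cut at about 8.4% in these data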;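 also: inhibition rescues growth on 5-FOA so higher OD means more RAM inhibition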
RAM 5-FOA = 5-FOA growth of efflux-deficient control yeast, dose response, counter-screen for RAM network inhibitor project, S. cerevisiae, OD615; shares compounds with RAM inhibit; S. cerevisiae efflux-deficient reporter strain, 5-FOA growth OD615, 2 days; max inhibition, %; 1,200 tested, under 10 active; call rule not given here
Lmaj promast 1uM = Leishmania major promastigote growth inhibition, confirmation, 1 µM repeat of primary hits | shares compounds with L major viab | L. major promastigote growth, resazurin fluorescence, 48 h | inhibition, % at 1 µM | 1,100 tested, 13% active;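 active = inhibition above about 50% in both repeat tests, limit read from the data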
A number is an active result; i = inactive; nt = no result given. Sampled rows, rich in hits. Any-hit rate of the full collection: about 13%.

SMILES	L major viab	CHOP inhibitor	WT yeast gro inh	RAM inhibit	RAM 5-FOA	others
CN1C(=O)/C(=C/c2cccn2-c2ccc3ccccc3c2)C(=O)NC1=S	100	i	i	15	i
Cc1cc(C)cc(N2C(=O)NC(=O)/C(=C\c3cccn3-c3ccc(Cl)cc3)C2=O)c1	92.0	i	i	i	nt
Cc1ccc(CN2CCCC(C(=O)c3cccc(C(F)(F)F)c3)C2)o1 (stereo not drawn)	i	i	i	i	nt
CCOc1ccc2nc(N=Nc3c(O)[nH]c(=S)[nH]c3=O)sc2c1	i	i	i	12	i
C=CCSC1=N/C(=C\c2cc(OC)c3c(c2)OCO3)C(=O)S1	i	i	i	12	i
CCOC(=O)C(NC(=O)CC)(Nc1ccc(C(O)(C(=O)OCC)C(F)(F)F)cc1C)C(F)(F)F (stereo not drawn)	i	i	i	i	nt
COc1cccc(NP(=O)(Oc2ccc(Cl)cc2)Oc2ccc(Cl)cc2)c1	i	i	63	15	i
CCn1ccnc1CN1CCCC(C(=O)c2ccc(SC)cc2)C1 (stereo not drawn)	i	i	i	i	nt
COC(=O)C(O)(c1ccc(NC(=S)NC(=O)c2ccc(Cl)cc2Cl)cc1)C(F)(F)F (stereo not drawn)	i	71.2	i	i	nt
CCOC(=O)c1[nH]ncc1CN1CCCC(C(=O)c2cccc(Cl)c2)C1 (stereo not drawn)	nt	i	nt	nt	nt
COc1cccc(CNC2CN3CCC2CC3)c1OC (stereo not drawn)	i	i	i	i	nt
COCCCN1CCN(c2nnc3n2-c2sc(Br)cc2C(c2ccccc2Cl)=NC3)CC1	97	i	i	i	nt	Lmaj promast 1uM=79
c1ccc2c(CNC3CCCCC3)c[nH]c2c1	i	i	i	i	nt
COc1cccc(C(=O)C2CCCN(Cc3cccc(C)n3)C2)c1 (stereo not drawn)	i	i	nt	i	nt
COC(=O)C1C(O)C(C)C(O)C(C)/C=C\C=C(/C)C(=O)Nc2c(C)c(OC(C)=O)c3c(c2O)C(=O)C(C)=C2OCOC(=C23)/C(C)=C/C(C)(O)C(O)C(C)C1O (stereo not drawn)	nt	i	nt	nt	nt
Cc1cccc(NP(=O)(Oc2ccccc2F)Oc2ccccc2F)c1	57	78	i	16	i
O=C(O)c1cccc2c1NC(C(=O)O)C1CC(Sc3ccccc3[N+](=O)[O-])C(Cl)C21 (stereo not drawn)	i	i	i	15	i
CCOc1cccc(CNC2CN3CCC2CC3)c1 (stereo not drawn)	99	i	i	i	nt	Lmaj promast 1uM=i
CSc1ccccc1C(=O)C1CCCN(Cc2ccn[nH]2)C1 (stereo not drawn)	i	i	i	i	nt
COc1ccc(N2C(=O)/C(=C/C=C/c3ccccc3[N+](=O)[O-])C(=O)NC2=S)cc1	92	i	i	17	i
CCOC(=O)c1ccc(N=C(c2ccccc2)c2c(O)n(C)c(=O)n(C)c2=O)cc1	nt	i	nt	nt	nt
Cc1ccc(S(=O)(=O)N(C)C)cc1NC(=O)C(C)[N+]12CCN(CC1)CC2 (stereo not drawn)	i	i	i	i	nt
CCn1nc(/C=C/c2ccccc2)nc2c(=O)n(C)c(=O)nc1-2	101	105	90	i	nt	Lmaj promast 1uM=81
FC(F)(F)c1nc(N2CCN(c3ccccc3)CC2)nc2c1CCCCC2	i	i	i	14	i
CC(=O)c1c(C)n(Cc2ccccc2)c2ccc(O)cc12	nt	i	nt	nt	nt
SMILES	L major viab	CHOP inhibitor	WT yeast gro inh	RAM inhibit	RAM 5-FOA	others
Oc1c(Br)cc(Br)cc1Oc1ccc(Br)cc1Br	i	i	i	i	nt
Cc1ccc(Cn2cc(C=O)c(-c3ccc(C)cc3)n2)cc1	i	i	i	16	i
CN1CCN(c2ccc([N+](=O)[O-])c(NCc3ccco3)c2)CC1	99.9	i	i	i	nt
Cc1cccc(OCCn2cccc2/C=C2/C(=O)NC(=O)N(Cc3ccco3)C2=O)c1	nt	i	nt	nt	nt
O=C(c1ccc(C(F)(F)F)cc1)C1CCCN(Cc2ccncc2)C1 (stereo not drawn)	89.0	i	i	i	nt
CC1(C)C(=O)C=C[C@]2(C)[C@H]3CC[C@@]4(C)[C@H](c5ccoc5)OC(=O)[C@H]5O[C@]54[C@]3(C)[C@H](O)C[C@@H]12	100	i	i	i	nt	Lmaj promast 1uM=88
Cc1ccc(NP(=O)(Oc2ccccc2F)Oc2ccccc2F)cc1C	i	i	i	17	i
Cc1nnc2n1-c1ccc(Br)cc1C(c1ccccc1Cl)=NC2	i	i	i	i	nt
Cn1cccc1CNCCc1ccccc1F	98	i	i	i	nt	Lmaj promast 1uM=i
CCCN(CCC)[C@@H]1CCc2c(F)ccc(O)c2C1	nt	i	nt	nt	nt
CCOCCN1CCN(c2nnc3n2-c2ccc(Cl)cc2C(c2ccccc2Cl)=NC3)CC1	99	i	i	i	nt	Lmaj promast 1uM=51

Compound activity: PubChem BioAssay, several laboratories
